Screens: PubChem, National Center for Advancing Translational Sciences (NCATS)
Rows were chosen to be rich in hits. Some 21% of all compounds tested hit in one or more screens of this group.
Pf growth 48h = Primary qHTS for delayed death inhibitors of the malarial parasite plastid, 48 hour incubation; P. falciparum luciferase growth in erythrocytes, 48 h; Potency, µM (series often up to 28.7 µM), for the others: at the top dose activity change, negative = inhibition, usual class: inhibitors; 310,000 compounds, 5.9% hits; further: potency means the concentration at half of the fitted maximal effect; on the % scale 0 is the no-effect control and ±100 the full control effect
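In quantitative HTS format, infected erythrocytes bearing luciferase-reporter parasites were treated for a single generation at 37 C. Luminescence after adding detection reagent served as the growth measure.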
NS1 function inh = qHTS Assay for Inhibitors of Influenza NS1 Protein Function | Potency, µM (titrated, usually from 46.1 µM), for the others: at the top dose activity, positive = more growth | 270,000 compounds, 0.4% hits; calls by dose curve; further: potency means the concentration at half of the fitted maximal effect; actives are rising curves; nearly all actives have a fitted effect of over 50% in size
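Read-out: OD600 growth recovery of NS1-expressing budding yeast. Cells grown overnight at 30C in -URA glucose medium, washed, resuspended and diluted 1:100 in 2% galactose assay medium, pH 6.0. Same strain lacking NS1 served as positive control.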
Cycloheximide cs = Cycloheximide Counterscreen for Small Molecule Inhibitors of Shiga Toxin | cell reporter, cycloheximide protein synthesis inhibition counterscreen | max response, % | 300,000 compounds, 12% hits | AID 2314, 2010; in the data active means max response mostly above about 13%, no sharp cut-off; inactive means mostly below about 14%; further: read at 38.3 µM for the half of the compounds with a filed dose; 0% is about no effect
Pf growth 96h = Primary qHTS for delayed death inhibitors of the malarial parasite plastid, 96 hour incubation; AID 504834, 2011; Potency, µM (doses to about 28.7 µM), for inactives: at the highest dose activity change, negative = inhibition, usual class: inhibitors; 320,000 compounds, 6.9% hits; P. falciparum luciferase reporter growth, 96 h; further: potency means the concentration at half of the fitted maximal effect; on the % scale 0 is the no-effect control and ±100 the full control effect
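Luminescence readout: decreased luciferase signal marks inhibited growth of reporter-expressing P. falciparum in infected red cells (2% hematocrit, 0.05% parasitemia final), exposed to compound two generations (96 h, 37 C, 5% CO2).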
Shiga inhibitor = A qHTS for Small Molecule Inhibitors of Shiga Toxin; Vero cells, Shiga toxin protein synthesis inhibition reporter; inhibition, % at 38.7 µM; 290,000 compounds, 9.2% hits; in the data active means inhibition mostly above about 28%, no sharp cut-off; inactive means mostly below about 43%; further: 0% is about no effect
Giardia FBPA inh = qHTS Assay for Inhibitors of Fructose-1,6-bisphosphate Aldolase from Giardia Lamblia; 290,000 compounds, 0.71% hits; purified Giardia FBPA; Potency, µM (doses to about 59.6 µM), inactives show top-dose activity, negative = inhibition, actives largely listed as inhibitors; A8B2U2; further: potency means the concentration at half of the fitted maximal effect; on the % scale 0 is the no-effect control and ±100 the full control effect; nearly all actives have a fitted effect of over 55% in size
Target sequence (A8B2U2 whole entry, looked up): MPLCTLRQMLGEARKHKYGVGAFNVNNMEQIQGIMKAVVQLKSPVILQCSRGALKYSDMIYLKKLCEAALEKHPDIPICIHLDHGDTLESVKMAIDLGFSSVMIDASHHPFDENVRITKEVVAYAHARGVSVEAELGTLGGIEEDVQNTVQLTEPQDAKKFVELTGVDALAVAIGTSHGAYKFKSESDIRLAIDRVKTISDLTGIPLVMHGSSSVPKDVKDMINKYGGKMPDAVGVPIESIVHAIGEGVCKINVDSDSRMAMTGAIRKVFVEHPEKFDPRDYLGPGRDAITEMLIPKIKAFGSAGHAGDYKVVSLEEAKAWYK
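Giardia FBPA (40 nM reagent) was preincubated 10 min at RT with compound (up to 57.5 uM final), then substrate plus GAPDH/TPI/NAD/arsenate coupling system with diaphorase/resazurin was added; resorufin fluorescence (525/598 nm) was read after 20 min.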
Numbers without * were called inactive; ? = inconclusive; . = no result given; [ ] = remark or other dose. Unless noted, the call rests on the fitted dose curve; in most records, active means well fitted curve in the direction sought with a large enough effect; inconclusive means small, poorly fitted or top-dose-only effect, or another doubt; inactive means no such curve, though single readings can be large; an effect the other way counts as inactive or inconclusive.

SMILES	Pf growth 48h	NS1 function inh	Cycloheximide cs	Pf growth 96h	Shiga inhibitor	Giardia FBPA inh
COc1ccc(S(=O)(=O)N2CCC(C(=O)Nc3cccc(C(C)=O)c3)CC2)cc1	11.7µM*	-12.0%	1.4	?	-3.4	-0.7%
Cc1cc(O)cc(=O)n1Cc1ccco1	30.1%	8.6%	-2.5	?	-17.8	-2.8%
O=C(NC(=S)N1CCc2ccccc21)c1ccccc1Br	10.2%	-37.6%	24.7*	?	95.8*	17.5%
COc1ccc(NC(=O)COC(=O)CNC(=O)COc2ccccc2)cc1OC	-20.6%	.	.	33.3%	.	.
CCCC1Oc2ccccc2C(=O)N(CC(=O)c2ccc3c(c2)OCCO3)C1=O (configuration not stated)	4.3%	-7.4%	20.6*	20.6%	28.6	.
CNC(=O)NC(=O)C(NC1CCCc2ccccc21)c1ccccc1 (configuration not stated)	?	-6.1%	1.8	?	-2.8	-2.8%
CN(C1=NS(=O)(=O)c2ccccc21)c1ccc(OC(=O)c2ccncc2)cc1	-11.3%	0.7%	0.6	-7.0%	-24.4	0.2%
Cc1cccc(N=N/C(=C\O)C(=O)c2cccs2)c1	?	.	34.9*	11.7µM*	93.1*	-5.2%
CC(NC(=O)COc1ccc(/C=N/NC(=O)CO)cc1)c1ccccc1 (configuration not stated)	-12.0%	-2.6%	-1.7	133.1%	-5.8	1.4%
COc1ccc(CC(NC(C)=O)C(=O)NC2CCN(c3c(Cc4ccccc4)c(C)nc4ncnn34)CC2)cc1OC (configuration not stated)	11.7µM*	-14.8%	-0.4	?	11.9	-6.5%
Cc1ccc(C)c(NC(=O)C2CC(=O)N(C3CCCCC3)C2)c1 (configuration not stated)	10.0%	0.2%	-4.3	?	17.5	9.7%
Cc1ccc(C)c(NC(=O)c2cc3ccccn3n2)c1	112.2%	-10.9%	26.8*	32.9%	99.2*	-7.5%
O=C(Nc1ccc(F)cc1)Nc1cccnc1Cl	28.5%	-2.7%	35.0*	52.2%	58.3*	1.3%
Nc1ccn([C@@H]2O[C@H](CO)[C@H](O)C2(F)F)c(=O)n1	1.9µM*	.	.	1.51µM*	.	.
O=c1c2cc(F)ccc2sn1-c1ccc(F)cc1	4.15µM*	.	.	8.4%	.	.
CCc1ccc(C2=NN(C(=O)OC)C(O)(C(F)(F)F)C2)cc1 (configuration not stated)	449.6%	-2.9%	37.0*	172.4%	61.7*	0.2%
CS(=O)(=O)N1CCN(C(=O)Cc2ccc(Br)cc2)CC1	27.8%	-8.5%	0.7	-22.0%	.	-4.2%
CO[C@H]1[C@H](O[C@H]2O[C@@H](C)[C@@H](O[C@@H]3C[C@](C)(O)[C@H](OC(=O)CC(C)C)[C@H](C)O3)[C@@H](N(C)C)[C@@H]2O)[C@@H](CC=O)C[C@@H](C)[C@@H](O)/C=C\C=C/C[C@@H](C)OC(=O)C[C@H]1OC(C)=O	4.55µM*	.	.	0.405µM*	.	0.7%[21.7 µM]
COc1ccc(OC)c(NC(=O)c2cccc(C)c2[N+](=O)[O-])c1	9.4%	-6.8%	-0.8	1.65µM*	25.5	1.1%
COc1ccc(OCc2nc(-c3ccc(F)c(F)c3)cs2)cc1	42.2%	-2.3%	-1.9	48.2%	-3.2	-1.0%
COC(=O)Cn1nnc(N2CCOCC2)n1	24.1%	2.7%	40.0*	-7.7%	-9.0	0.1%
O=C(c1ccc2c(=O)n3c(nc2c1)CCC3)N1CCN(S(=O)(=O)c2cccc(F)c2)CC1	11.7µM*	.	.	?	.	.
O=C1CN(C(=O)COc2cccc(F)c2)c2ccccc2N1	-2.0%	10.1%	0.7	?	-5.7	5.7%
O=c1[nH]cc(S(=O)(=O)Nc2ccc3c(c2)OCO3)c(=O)[nH]1	7.3%	.	.	23.4%	.	.
O=C(O)c1c(Sc2ccccc2)c2cc(Cl)ccc2n1Cc1ccc(Cl)cc1	.	.	.	.	.	25.5%
SMILES	Pf growth 48h	NS1 function inh	Cycloheximide cs	Pf growth 96h	Shiga inhibitor	Giardia FBPA inh
Cc1ccc(C(=O)NNC(=O)c2ccccc2OCc2c(C)noc2C)cc1	-21.8%	.	.	22.2%	.	.
O=C(Nc1ccccc1)NN1CC(=O)N(c2ccc(Cl)cc2)CC1=O	-7.3%	6.1%	1.2	0.2%	-17.2	5.3%
COc1ccc(C(NC(=O)N2CC(C)OC(C)C2)C(Cl)(Cl)Cl)cc1F (configuration not stated)	13.1µM*	-4.7%	-2.0	3.29µM*	1.7	1.6%
CC1=C(C(=O)OCc2ccccc2)C(c2ccc(C3CCCCC3)cc2)NC(=O)N1CCCCCC(=O)O (configuration not stated)	.	.	.	.	.	18.4%
Nn1c(SCC(=O)Nc2nc3ccccc3s2)nncc1=O	13.3%	7.0%	23.3*	55.2%	40.3	-0.5%
Cc1cccc(C)c1OCC(O)Cn1nnc2ccccc21 (configuration not stated)	17.5%	-18.2%	15.9*	-14.1%	7.0	-0.2%
CC(C)(C)c1ccccc1NC(=O)N1CCNC(=O)C1CC(=O)Nc1ccc(F)cc1 (configuration not stated)	?	3.0%	0.3	-2.0%	-3.1	.
O=C(N/N=C/C=C/c1ccccc1)c1cccc(Br)c1	0.0%	-22.8%	8.9	?	25.3	.
CC(C)OC(=O)c1cc2ccccc2[nH]1	29.2%	5.9%	23.3*	?	53.9*	-0.6%
COC(=O)[C@@]1(Cc2ccc(OC)cc2)[C@H]2c3cc(C(=O)N(C)C)n(C[C@H](O)CO)c3C[C@H]2CN1C(=O)c1ccccc1	?	-21.7%	-3.2	8.28µM*	-1.7	0.1%
Cc1ccccc1OCCNC(=O)c1ccc2ccccc2n1	156.7%	-43.5%	70.5*	30.0%	93.4*	0.4%
CCn1cc(C(=O)NCCCN(CC(C)C)CC(C)C)c(=O)c2cc(S(=O)(=O)N(C)C3CCCCC3)ccc21	?	-8.4%	13.1	?	-4.0	-5.0%
COc1ccc(C2CC(=O)c3sc(N)nc3C2)cc1 (configuration not stated)	2.94µM*	3.6%	-2.9	2.62µM*	21.0	6.8%
Cc1cc(C(=O)N/N=C/c2ccc([N+](=O)[O-])s2)n[nH]1	?	-37.6%	17.2*	2.08µM*	28.4	-5.1%
CN(CCc1ccc(Cl)c(Cl)c1)CCN1CCCC1	.	.	.	.	.	4.7%
N#Cc1ccccc1/C=C/C(=O)N1CCOCC1	30.6%	-3.6%	0.7	182.3%	-3.6	3.0%
CN(CC(=O)Nc1cccc(F)c1)C(=O)c1cc(-c2cccs2)nn1-c1ccccc1	-2.5%	.	.	7.2%	.	.
CCn1c(C)c(P(c2ccccc2)c2ccccc2)[n+]2ccccc12	1.47µM*	.	-2.7	8.28µM*	-10.3	4.2%
